Measured values as given in PubChem BioAssay.
For part of these data: Measured potencies and affinities stand elsewhere. Calls of active or inactive are those of the source.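 How the source made its calls, unless noted: active means primary screen activator hit with a dose response curve and TRPC4 channel activation at any tested dose; inactive means no activation, no dose response, or not a primary hit.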

Experiments:
[1] = test system: TRPC4 beta (transient receptor potential cation channel C4), mouse; assay: TRPC4 cation channel opening, retest – cell-based, Fluo4 calcium, HEK293 TRPC4beta/mu-opioid, duplicates, 10 µM, confirmation (AID 2426;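 active means fluorescence ratio normalized to control raised more than 50% in primary screen plus both repeat runs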); details: Fluo4 calcium fluorescence, at 10 µM; hits give high values
[2] = test system: transient receptor potential cation channel C4 beta (TRPC4), mouse; assay: TRPC4 cation channel opening, second retest – cell-based, second round, Fluo4, HEK293 TRPC4beta/mu-opioid, 1 µM, confirmation (AID 2461;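 active means primary screen active and over 50% activation in each of two duplicate runs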); details: Fluo4 calcium fluorescence, at 1 µM; hits give high values
[3] = test system: TRPC4 (transient receptor potential cation channel C4 beta), mouse; assay: potentiation of DAMGO EC20 TRPC4 response – cell-based, second round, Fluo-4, HEK293 TRPC4beta/mu-opioid, 1 µM, confirmation (AID 2554;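 active means primary screen hit whose fluorescence ratio, in both repeats, exceeds the weak agonist control mean by 3 SD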); details: DAMGO EC20, Fluo-4 calcium flux, at 1 µM; hits give high values
[4] = test system: TRPC4 beta (transient receptor potential cation channel C4), mouse; assay: potentiation of DAMGO EC20 TRPC4 response – cell-based, Fluo-4, HEK293 TRPC4beta/mu-opioid, confirmation (AID 2555;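 active means primary screen hit whose calcium fluorescence ratio, in both repeats, exceeds the weak agonist control mean by 3 SD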); details: DAMGO EC20, Fluo-4 calcium flux, at 10 µM; hits give high values
[5] = target: Short transient receptor potential channel 4 (Mus musculus) (UniProt Q9QUQ5); assay: blockers of DAMGO-evoked TRPC4 calcium flux – cell-based, Fluo4, HEK293 TRPC4beta/mu-opioid, confirmation (AID 2636;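 active means calcium signal cut by more than 3 SD below the full-agonist control yet still positive, in both repeats and the earlier primary screen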); details: at 10 µM; hits give high values
Chain of Short transient receptor potential channel 4 (Mus musculus) (Q9QUQ5 whole entry, looked up): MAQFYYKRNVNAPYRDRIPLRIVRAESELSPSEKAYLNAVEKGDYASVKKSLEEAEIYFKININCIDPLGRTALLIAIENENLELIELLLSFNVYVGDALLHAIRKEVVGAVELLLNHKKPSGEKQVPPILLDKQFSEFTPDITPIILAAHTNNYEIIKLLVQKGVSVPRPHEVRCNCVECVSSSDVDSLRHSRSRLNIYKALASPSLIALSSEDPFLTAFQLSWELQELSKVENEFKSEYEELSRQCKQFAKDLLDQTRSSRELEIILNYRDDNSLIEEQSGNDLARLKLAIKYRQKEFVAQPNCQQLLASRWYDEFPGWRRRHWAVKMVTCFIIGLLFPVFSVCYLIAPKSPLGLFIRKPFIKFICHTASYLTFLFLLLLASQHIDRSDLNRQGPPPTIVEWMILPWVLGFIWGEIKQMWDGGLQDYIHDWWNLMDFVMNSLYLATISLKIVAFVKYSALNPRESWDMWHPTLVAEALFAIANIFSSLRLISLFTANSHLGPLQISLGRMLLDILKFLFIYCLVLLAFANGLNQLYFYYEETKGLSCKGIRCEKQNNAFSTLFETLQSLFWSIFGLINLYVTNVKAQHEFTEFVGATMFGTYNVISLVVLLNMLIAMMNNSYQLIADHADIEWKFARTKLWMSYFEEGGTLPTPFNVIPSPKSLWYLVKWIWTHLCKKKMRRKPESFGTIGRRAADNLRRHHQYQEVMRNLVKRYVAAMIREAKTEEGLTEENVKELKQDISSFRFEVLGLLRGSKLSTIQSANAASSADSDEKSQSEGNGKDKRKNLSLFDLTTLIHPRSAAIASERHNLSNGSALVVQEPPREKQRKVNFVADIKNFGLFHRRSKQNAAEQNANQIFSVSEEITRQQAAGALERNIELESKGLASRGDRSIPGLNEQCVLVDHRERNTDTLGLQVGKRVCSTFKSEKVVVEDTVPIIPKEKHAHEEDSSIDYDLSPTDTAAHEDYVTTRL

[6] = target: Short transient receptor potential channel 4 (Mus musculus) (UniProt Q9QUQ5); assay: blockers of DAMGO-evoked TRPC4 calcium flux – cell-based, second round, Fluo4, HEK293 TRPC4beta/mu-opioid, 1 µM, confirmation (AID 2637;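 active means calcium signal ratio cut to more than 3 SD under the fully stimulated control mean yet still positive, in both repeats and the primary screen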;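 on inhibition: percent of integrated ratio relative to wells lacking test compound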); details: at 1 µM; hits give high values
[7] = target: Short transient receptor potential channel 4 (Mus musculus) (UniProt Q9QUQ5); assay: calcium entry via TRPC4 opening agents – cell-based, HEK293 TRPC4/mu-opioid, Fluo-4 calcium, dose response (AID 434937)
[8] = target: Short transient receptor potential channel 4 (Mus musculus) (UniProt Q9QUQ5); assay: potentiation of DAMGO-evoked TRPC4 calcium signal – cell-based, HEK293 TRPC4/mu-opioid, Fluo-4 calcium, EC20 DAMGO, dose response (AID 434941;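 active means earlier screen potentiator hit that boosts the TRPC4 ion channel at some dose, with a dose response; inactive means no potentiation, no dose response, or not a prior hit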;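 further: calcium entry triggered by an EC20 dose of DAMGO at the co-expressed mu-opioid receptor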)
[9] = target: Short transient receptor potential channel 4 (Mus musculus) (UniProt Q9QUQ5); assay: block of DAMGO-driven TRPC4 calcium entry – cell-based, HEK293 TRPC4/mu-opioid, Fluo-4 calcium, dose response (AID 434942;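 active means primary screen inhibitor hit that blocks the TRPC4 channel at some tested dose, yielding a dose curve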)
[10] = target: Short transient receptor potential channel 6 (Mus musculus) (UniProt Q61143); assay: TRPC6 blockade by TRPC4 inhibitor hits – cell-based, HEK293, membrane potential dye, duplicate, selectivity assay for TRPC4 inhibitor project, confirmation (AID 434948;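 active means active in primary screen and both duplicates, each dropping signal beyond three positive-control SD with fluorescence still positive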); details: HEK293 TRPC6, membrane potential dye fluorescence, at 10 µM, stimulated with maximal-effect acetylcholine; hits give high values
Chain of Short transient receptor potential channel 6 (Mus musculus) (Q61143 whole entry, looked up): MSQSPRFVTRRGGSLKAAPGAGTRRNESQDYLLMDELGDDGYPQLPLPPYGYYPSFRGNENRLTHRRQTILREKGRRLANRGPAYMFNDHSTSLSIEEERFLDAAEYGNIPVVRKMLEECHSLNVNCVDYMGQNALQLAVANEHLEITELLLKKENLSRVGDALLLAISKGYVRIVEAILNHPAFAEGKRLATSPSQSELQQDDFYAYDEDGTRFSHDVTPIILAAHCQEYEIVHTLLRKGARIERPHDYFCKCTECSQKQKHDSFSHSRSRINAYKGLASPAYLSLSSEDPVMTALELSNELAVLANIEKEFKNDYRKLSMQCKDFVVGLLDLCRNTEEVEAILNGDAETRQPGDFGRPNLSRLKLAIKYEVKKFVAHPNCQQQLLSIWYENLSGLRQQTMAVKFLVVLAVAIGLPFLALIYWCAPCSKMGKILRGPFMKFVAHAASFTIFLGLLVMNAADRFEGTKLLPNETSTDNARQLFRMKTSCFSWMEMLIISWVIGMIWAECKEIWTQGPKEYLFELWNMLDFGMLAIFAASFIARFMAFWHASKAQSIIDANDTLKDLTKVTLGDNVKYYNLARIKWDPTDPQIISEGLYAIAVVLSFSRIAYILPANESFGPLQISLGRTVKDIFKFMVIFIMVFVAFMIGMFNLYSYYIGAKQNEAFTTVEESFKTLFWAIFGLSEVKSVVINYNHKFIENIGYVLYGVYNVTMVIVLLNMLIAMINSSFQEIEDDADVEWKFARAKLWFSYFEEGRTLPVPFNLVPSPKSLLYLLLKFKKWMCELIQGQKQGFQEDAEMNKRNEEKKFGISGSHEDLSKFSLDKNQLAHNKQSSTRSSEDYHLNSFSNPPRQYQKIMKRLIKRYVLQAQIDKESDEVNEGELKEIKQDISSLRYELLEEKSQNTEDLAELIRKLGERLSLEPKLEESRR

[11] = target: Short transient receptor potential channel 6 (Mus musculus) (UniProt Q61143); assay: TRPC6 opening by TRPC4 activator hits – cell-based, HEK293, membrane potential dye, duplicate, selectivity assay for TRPC4 activator project, confirmation (AID 434950;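 active means membrane potential signal rise above negative control mean plus 3 SD in both duplicates, also active in the earlier TRPC4 screen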); details: HEK293 TRPC6, membrane potential fluorescence, at 10 µM; activation: hits give high values; outcome: activation
[12] = target: Short transient receptor potential channel 6 (Mus musculus) (UniProt Q61143); assay: positive modulators of mouse TRPC6 channel – HEK293 cells, membrane potential dye, duplicate, selectivity assay for TRPC4 potentiator project, confirmation (AID 434952;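 active means compound raising the membrane signal above positive-control mean plus 3 SD in both repeats, and a primary screen hit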); details: HEK293 TRPC6, membrane potential dye fluorescence, at 10 µM, maximal acetylcholine added after compound; hits give high values
[13] = target: Short transient receptor potential channel 4 (Mus musculus) (UniProt Q9QUQ5); assay: calcium flux activators in TRPC4/5HT1a cells, counter-screen for TRPC4 activator project, cell-based, second counter screen, HEK293 TRPC4/5HT1a, Fluo-4 (AID 434977;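 active means calcium signal rise above buffer-control mean plus 5 SD in both duplicates, and also a hit in the primary screen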); details: Fluo-4 calcium flux, at 10 µM; hits give high values
[14] = serotonin-gated TRPC4 signal block – cell-based, second counter screen, HEK293 TRPC4/5HT1a, Fluo-4, counter-screen for TRPC4 inhibitor project, confirmation (AID 434978;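 active means primary screen active whose calcium signal fell more than 3 SD beyond the full-serotonin control mean in both duplicate plates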;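 on outcome: serotonin given first at submaximal then at maximal dose after compound preincubation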); details: Fluo-4 calcium flux, at 10 µM, serotonin added to trigger calcium flux; hits give high values
[15] = test system: TRPC4 (mouse), co-expressed with 5HT1a in HEK293; assay: enhancement of serotonin-evoked TRPC4 response – cell-based, second counter screen, HEK293 TRPC4/5HT1a, Fluo-4, counter-screen for TRPC4 potentiator project, confirmation (AID 434979;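 active means signal rise over 3 SD above mean of control wells given weak agonist, in both repeats and first screen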); details: Fluo-4 calcium flux, at 10 µM, serotonin added at its EC20 dose; hits give high values
[16] = nonspecific calcium rise without TRPC4 – cell-based, HEK293 mu-opioid receptor line, counter-screen for TRPC4 activator project, confirmation (AID 449723;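 active means hit in primary screen, with calcium signal over 5 SD above buffer well mean in both duplicates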;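 further: counter screen cells carry the mu-opioid receptor alone and lack TRPC4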); details: HEK293 mu-opioid cells, Fluo-4 calcium fluorescence, at 10 µM; hits give high values
[17] = nonspecific potentiation of DAMGO calcium response – cell-based, HEK293 mu-opioid receptor line, counter-screen for TRPC4 allosteric potentiator project, confirmation (AID 449724;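 active means calcium signal rise more than 3 SD above the low-dose agonist control mean, in both duplicate plates and the primary screen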); details: HEK293 mu-opioid receptor cells, Fluo-4 calcium flux, at 10 µM, compound added before EC20 DAMGO stimulus; hits give high values
[18] = nonspecific flux increase, KCNQ1-free cells – parental CHO cells, counter-screen for KCNQ1 potentiator project (AID 493006;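 active means duplicate-averaged activation above buffer control mean plus 5 SD of those controls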;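 on activation: fluorescence ratio of max minus min over baseline after K+ and Tl+ depolarization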); details: parental CHO-K1 cells, FluxOR thallium flux, at 10 µM; hits give high values
[19] = target: Potassium voltage-gated channel subfamily KQT member 1 (Homo sapiens) (UniProt P51787); assay: enhancement of KCNQ1 channel thallium flux – FluxOR thallium flux, CHO cells, duplicates, confirmation (AID 493007;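 active means potentiation averaged over duplicate wells exceeding buffer-only control mean by more than 3 SD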;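 on outcome: cells depolarized by a potassium plus thallium sulfate stimulus after compound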;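 on potentiation: 0% = buffer-only wells and 100% = R-L3 activator control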); details: KCNQ1 cell line, FluxOR thallium flux fluorescence, at 10 µM; hits give high values, % of reference activator effect, buffer zero
Chain of Potassium voltage-gated channel subfamily KQT member 1 (Homo sapiens) (P51787 whole entry, looked up): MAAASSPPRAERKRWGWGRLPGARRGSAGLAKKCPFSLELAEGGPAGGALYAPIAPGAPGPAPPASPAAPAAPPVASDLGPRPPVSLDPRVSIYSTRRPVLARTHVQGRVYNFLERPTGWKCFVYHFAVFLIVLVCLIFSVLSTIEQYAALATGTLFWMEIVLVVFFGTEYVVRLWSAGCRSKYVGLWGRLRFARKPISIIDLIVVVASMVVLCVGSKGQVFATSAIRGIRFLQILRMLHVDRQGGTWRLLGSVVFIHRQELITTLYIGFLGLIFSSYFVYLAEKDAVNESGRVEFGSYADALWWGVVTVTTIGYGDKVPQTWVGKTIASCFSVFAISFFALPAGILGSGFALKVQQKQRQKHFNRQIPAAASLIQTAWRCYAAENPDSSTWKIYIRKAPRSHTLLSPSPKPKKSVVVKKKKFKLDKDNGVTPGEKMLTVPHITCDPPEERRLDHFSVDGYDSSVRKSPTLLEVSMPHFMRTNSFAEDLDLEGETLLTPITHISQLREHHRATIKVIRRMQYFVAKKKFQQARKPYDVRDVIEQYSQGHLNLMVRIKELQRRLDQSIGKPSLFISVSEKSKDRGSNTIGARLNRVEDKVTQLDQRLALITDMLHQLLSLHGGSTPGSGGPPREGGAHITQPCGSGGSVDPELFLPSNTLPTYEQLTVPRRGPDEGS

[20] = target: Potassium voltage-gated channel subfamily KQT member 2 (Rattus norvegicus) (UniProt O88943); assay: KCNQ2 thallium flux enhancement – KCNQ2-CHO-K1 cells, selectivity assay for KCNQ1 potentiator project (AID 493009;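 active means mean duplicate potentiation above the buffer control mean plus 5 SD of buffer wells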;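 further: assay conditions were tuned for KCNQ1 rather than KCNQ2 modulators; signal is max minus min fluorescence divided by baseline after thallium stimulus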); details: FluxOR thallium flux fluorescence, at 10 µM; hits give high values, scaled: buffer 0, activator control 100
Chain of Potassium voltage-gated channel subfamily KQT member 2 (Rattus norvegicus) (O88943 whole entry, looked up): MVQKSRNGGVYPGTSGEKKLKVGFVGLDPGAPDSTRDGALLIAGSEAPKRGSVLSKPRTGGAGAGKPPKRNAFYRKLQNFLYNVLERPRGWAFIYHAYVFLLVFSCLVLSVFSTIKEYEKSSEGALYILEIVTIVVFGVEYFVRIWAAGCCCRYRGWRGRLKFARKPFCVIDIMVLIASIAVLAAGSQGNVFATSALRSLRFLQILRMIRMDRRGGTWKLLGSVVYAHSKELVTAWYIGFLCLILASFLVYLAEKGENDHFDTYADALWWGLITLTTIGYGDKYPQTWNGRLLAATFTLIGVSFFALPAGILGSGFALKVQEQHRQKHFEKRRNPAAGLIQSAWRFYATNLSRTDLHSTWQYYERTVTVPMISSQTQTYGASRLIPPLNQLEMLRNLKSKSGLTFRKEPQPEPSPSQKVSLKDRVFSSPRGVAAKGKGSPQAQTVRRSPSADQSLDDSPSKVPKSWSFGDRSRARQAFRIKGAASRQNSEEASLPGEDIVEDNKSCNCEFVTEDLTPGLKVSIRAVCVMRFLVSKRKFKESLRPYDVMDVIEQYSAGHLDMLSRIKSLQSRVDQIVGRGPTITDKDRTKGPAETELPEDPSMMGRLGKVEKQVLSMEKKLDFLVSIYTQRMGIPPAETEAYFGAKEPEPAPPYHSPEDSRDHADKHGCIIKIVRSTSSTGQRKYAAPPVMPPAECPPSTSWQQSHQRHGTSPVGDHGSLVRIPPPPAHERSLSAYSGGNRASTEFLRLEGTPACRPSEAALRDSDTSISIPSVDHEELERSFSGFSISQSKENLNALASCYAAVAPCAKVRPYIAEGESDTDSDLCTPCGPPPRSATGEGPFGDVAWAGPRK

CC(C)NS(=O)(=O)c1ccc(NC(=O)C(C)Oc2ccc(C(=O)c3ccccc3)cc2)cc1 (stereo unspecified)
active: potentiation [4] 36% | potentiation [15] 30.1%
inactive: outcome [1] | outcome [2] | outcome [3] | outcome [5] | outcome [6] | outcome [7] | outcome [8] | outcome [9] | outcome [10] | outcome [11] | outcome [12] | outcome [13] | outcome [14] | outcome [16] | outcome [17] | outcome [18] | outcome [19] | outcome [20]

COC(=O)CSc1nnc(CNS(=O)(=O)c2ccc(Br)cc2)n1C
inactive: outcome [1] | outcome [2] | outcome [3] | outcome [4] | outcome [5] | outcome [6] | outcome [7] | outcome [8] | outcome [9] | outcome [10] | outcome [11] | outcome [12] | outcome [13] | outcome [14] | outcome [15] | outcome [16] | outcome [17]

Cc1ccc2c(c1)C1CN(C)CCC1N2C(=S)NC(=O)c1ccc(Br)cc1 (stereo unspecified)
inactive: outcome [1] | outcome [2] | outcome [3] | outcome [5] | outcome [6] | outcome [7] | outcome [8] | outcome [9] | outcome [10] | outcome [11] | outcome [12] | outcome [13] | outcome [14] | outcome [16] | outcome [17]
active: potentiation [4] 15% | potentiation [15] 23.8% | activation [18] 170% | potentiation [19] 41% | potentiation [20] 200%

CN(C)CCCN(C(=O)CCc1ccccc1)c1nc2ccc(F)cc2s1
inactive: outcome [1] | outcome [2] | outcome [3] | outcome [4] | outcome [5] | outcome [6] | outcome [7] | outcome [8] | outcome [9] | outcome [10] | outcome [11] | outcome [12] | outcome [13] | outcome [14] | outcome [15] | outcome [16] | outcome [17] | outcome [18] | outcome [19] | outcome [20]

Cn1c(=O)c2c(nc(CN3CCc4ccccc4C3)n2Cc2cccc(Cl)c2)n(C)c1=O
active: potentiation [3] 6% | potentiation [4] 45% | potentiation [15] 78.3%
inactive: outcome [1] | outcome [2] | outcome [5] | outcome [6] | outcome [7] | outcome [8] | outcome [9] | outcome [10] | outcome [11] | outcome [12] | outcome [13] | outcome [14] | outcome [16] | outcome [17]

O=[N+]([O-])c1ccc(CN2CCN(Cc3c[nH]c4ccccc34)CC2)cc1
active: inhibition [5] 83% | inhibition [14] 28.9%
inactive: outcome [1] | outcome [2] | outcome [3] | outcome [4] | outcome [6] | outcome [7] | outcome [8] | outcome [10] | outcome [11] | outcome [12] | outcome [13] | outcome [15] | outcome [16] | outcome [17]

Cc1cc(C)nc(NC(N)=NC2CCCCC2)n1
active: inhibition [5] 92% | inhibition [6] 43% | inhibition [14] 21.9%
inactive: outcome [1] | outcome [2] | outcome [3] | outcome [4] | outcome [7] | outcome [8] | outcome [10] | outcome [11] | outcome [12] | outcome [13] | outcome [15] | outcome [16] | outcome [17]
